Data on 40 molecules can be found in PubChem BioAssay (NCATS).

Several values for one entry are separate records, joined by “and”; a condition that tells them apart may be missing. Equal values may be shown once. Results filed as inconclusive are left out. Values without a mark were called inactive. Activity calls are given as the source filed them. The call rests on the fitted dose curve; in most records, active means well fitted cell-killing curve with a large enough effect; inconclusive means small, poorly fitted or top-dose-only effect, or effect the other way; inactive means no such curve, though single readings can be large or run the other way.
Potency means the concentration at half of the fitted maximal effect.

The assay can be described thus: Viability qHTS for spleen associated tyrosine kinase inhibitor (SYKi) drug resistant MV4-11 cells (AID 1963824). Further: nearly all actives have a fitted effect of over 35% in size. The conditions noted are these: SYKi-resistant MV4-11 viability, CellTiter-Glo, 72 h; series mostly up to 45 µM; viability, % of control: at the top concentration. The source says: Department of Medicine, Hematology/Oncology
University Hospital Frankfurt, Germany.
Trials have shown promising clinical activity of the selective SYK inhibitor entospletinib in patients with high expressing HOXA9/MEIS1 acute leukemias. As the development of resistance mechanisms is a common problem in the use of targeted drugs, we performed a chemical library screen to identify drug sensitivities in SYK inhibitor resistant AML cells. […] Glucocorticoids are potent immunosuppressants which work in part by inhibiting the transcription of cytokine genes.
Described herein is a viability screen to look for activity in the SYK inhibitor drug resistant cell line against four NCATS compound libraries (MIPE 5.0, NPC, NPACT, and Kinase) totaling 11372 compounds. Active hits were reacquired for confirmation and further secondary assay testing.
SEQUENCE No. (e.g., 1, 2, 3, etc.); […] (e.g., Cells, Incubation, Reagent, etc.); VALUE; DESCRIPTION.
1; Media; 2uL; white, solid-bottom Corning assay plate.
2; Compounds; 23nL; Echo acoustic dispenser.
3; Cell; 5uL; 500 cells per well.
4: Incubation; 72hr; 37 C, 5% CO2, 95% humidity.
5; Reagent; 3uL; CellTiter-Glo reagent (Promega).
6; Incubation; 10min; room temperature.
7; Detection; Luminescence; ViewLux plate reader (PerkinElmer).
NOTES (numbers refer to Sequence numbers above
1. Quantitative high-throughput screening (qHTS) of small molecule compounds was conducted on drug resistant SYKi MV4-11 cell line.
2. Twenty-three nanoliter of small molecule compounds were added to each assay plates using the Echo acoustic dispenser (Beckman Coulter).
3. Cells were seeded into the assay plates at a final density of 500 cells in 5uL of media per well using the Multidrop Combi dispenser.
4. Plates were covered with stainless steel gasketed lids and incubated for 72 hours at standard cell culture conditions.
5. Viability was assessed by adding 3uL of CellTiter-Glo detection reagent (Promega).
6. Plates were covered with gasket lids and incubated for 10 minutes at room temperature.
7. Luminescence was measured on a ViewLux plate reader (PerkinElmer).
In general terms: Quantitative high-throughput screening tests each substance at several concentrations.
Turning to `O=c1nc(-c2ccccn2)sc2ccccc12`, the Potency is 2.59 µM (active).

For the molecule `CC(C)(Cc1ccccc1)NCC(O)c1ccc(O)c(NS(C)(=O)=O)c1` (stereo not given), the “viability, % of control” value was 59.2%.

On to `NC(=O)c1noc([C@H](CCCC2CCCCC2)CC(=O)NO)n1`, for which the Potency is 4.17 µM (active).

In the case of `CN[C@@H](C)[C@H]1[C@H](O)C[C@@]2(C)[C@@H]3CC[C@H]4C(C)(C)[C@@H](NC)CC[C@@]45C[C@@]35CC[C@]12C`, the viability, % of control is 80.2% [at 9.25 µM].

For `CC1CC(C(O)C(C)(C)O)OC2CC3(C)C4(C)CCC5C(C)(C)C(=O)CCC5(C)C4CCC3(O)C12O` (stereo not given), the Potency is 11.2 µM (active).

For `CN1C[C@@H]2c3ccccc3Oc3ccc(Cl)cc3[C@H]2C1`, the Potency is 18.6 µM (active).

Consider `CC1CCC2C(C)(C)C(O)CCC2(C)C12Cc1c(O)cc3c(c1O2)CN=C3N` (stereo not given), for which the “viability, % of control” value was 71.5%.

Consider `Cc1cccc(/C=N/Nc2cc(N3CCOCC3)nc(OCCc3ccccn3)n2)c1`, for which the Potency was 0.296 µM (active).

`Nc1ccc(S(=O)(=O)Nc2ccccn2)cc1`: the “viability, % of control” value was 101%.

Consider `CC1CCC2(C(=O)OC3OC(CO)C(O)C(O)C3O)CCC3(C)C(=CCC4C5(C)CC(O)C(O)C(C)(C(=O)O)C5CCC43C)C2C1(C)O` (stereo not given), for which the “viability, % of control” value was 89.9% [at 17.3 µM].

As for `CC(C)n1ncnc1-c1cn2c(n1)-c1ccc(O[C@@H](C)C(N)=O)cc1OCC2`, the Potency was 4.68 µM (active).

Take `CCCCC(CC)COC(=O)c1ccccc1C(=O)O` (stereo not given): the Potency is 19.7 µM (active).

As to `CC1(C)CC(=O)C2=C(C1)NC(=S)NC2c1cccc(O)c1` (stereo not given), the Potency was 0.58 µM (active).

Turning to `COc1ccc(C=Cc2cc(OC)c(OC)c(OC)c2)cc1NC(=O)[C@H](N)CO`, the Potency was 0.0417 µM (active).

In the case of `COc1ccnc(CCc2nc3ncccc3[nH]2)c1`, the “viability, % of control” value is 86.4%.

On to `O=C1NCCSc2c1sc1ccc(O)cc21`, for which the Potency is 2.91 µM (active).

On to `CC1=C(C(=O)O[C@@H]2O[C@H](COC3OCC(O)C(O)C3O)[C@@H](O)[C@H](O)[C@H]2O)C(C)(C)CCC1` (stereo not given in full), for which the “viability, % of control” value was 61.9% [at 17.3 µM].

With `C=CC(=O)Nc1cccc(Oc2nc(Nc3ccc(N4CCN(C)CC4)cc3)nc3ccsc23)c1`, the Potency was 3.32 µM (active).

With `CO[C@H]1/C=C/O[C@@]2(C)Oc3c(C)c(O)c4c(O)c(c(/C=N\N5CCN(C6CCCC6)CC5)c(O)c4c3C2=O)NC(=O)/C(C)=C\C=C\[C@H](C)[C@H](O)[C@@H](C)[C@@H](O)[C@@H](C)[C@H](OC(C)=O)[C@@H]1C`, the Potency is 11.8 µM (active).

Take `CN(C)CCN1C(=O)c2cccc3cc(N)cc(c23)C1=O`: the Potency was 3.72 µM (active).

For the molecule `Nc1nccc(Oc2ccc(NC(=O)c3c[nH]cc(-c4ccc(F)cc4)c3=O)cc2F)c1Cl`, the Potency is 0.0291 µM (active).

Regarding `CCS(=O)(=O)Nc1ccc(Oc2ccc(F)cc2F)c(-c2cn(C)c(=O)c3[nH]ccc23)c1`, the Potency was 0.0042 µM (active).

Take `O=C(O)Cc1cn([C@@H]2OC[C@@H](O[C@@H]3O[C@H](CO)[C@@H](O)[C@H](O)[C@H]3O)[C@H](O)[C@H]2O[C@@H]2O[C@H](CO)[C@@H](O)[C@H](O)[C@H]2O)c2ccccc12`: the “viability, % of control” value was 90.6% [at 17.3 µM].

Take `CCOc1cc(NC(C)=O)ccc1C(=O)OC`: the “viability, % of control” value was 105%.

Turning to `COc1ccc(-n2nc(C(N)=O)c3c2C(=O)N(c2ccc(N4CCCCC4=O)cc2)CC3)cc1`, the “viability, % of control” value is 76.7%.

For `O=C(O)COCCN1CCN(C(c2ccccc2)c2ccc(Cl)cc2)CC1` (stereo not given), the “viability, % of control” value is 91.3%.

Take `COc1cc(N)c(Cl)cc1C(=O)NC1CCN(Cc2ccccc2)CC1`: the “viability, % of control” value was 75.1%.

For the molecule `Cc1[nH]nc2ncc(C(=O)N3CCC[C@H]3c3ccc(Cl)cc3)cc12`, the Potency is 2.95 µM (active).

Turning to `COc1cccc(OCCCN)c1-c1cc(Nc2cnc(C#N)cn2)n[nH]1`, the Potency is 0.0116 µM (active).

For the molecule `C[C@]12C=CC(=O)C=C1CC[C@@H]1[C@@H]2[C@@H](O)C[C@@]2(C)[C@H]1CC[C@]2(O)C(=O)CO`, the “viability, % of control” value is 53.1%.

On to `CCOC(=O)C1=C(C)NC2=C(C(=O)CC(C)(C)C2)C1c1ccc(-c2ccccc2)cc1` (stereo not given), for which the Potency is 18.4 µM (active) and 18.6 µM (active).

As to `Cc1c(C(N)=O)cc([N+](=O)[O-])cc1[N+](=O)[O-]`, the “viability, % of control” value was 73.3%.

In the case of `CC1(C)CC[C@]2(C(=O)O[C@@H]3O[C@H](CO)[C@@H](O)[C@H](O)[C@H]3O)CC[C@]3(C)C(=CCC4[C@@]5(C)C[C@@H](O)[C@H](O)[C@@](C)(CO)C5CC[C@]43C)C2[C@@H]1O` (stereo not given in full), the “viability, % of control” value is 79.1% [at 17.3 µM].

Turning to `C[C@@H]1O[C@@H](O[C@H]2[C@H](O[C@H]3CO[C@@H](O[C@H]4CC[C@@]5(C)C(CC[C@]6(C)C5CC[C@]57OC[C@@]8(CC[C@](C)(CO)CC85)[C@H](O)C[C@]76C)C4(C)C)[C@H](O[C@@H]4O[C@H](CO)[C@@H](O)[C@H](O)[C@H]4O)[C@H]3O)O[C@H](CO)[C@@H](O)[C@@H]2O)[C@H](O)[C@H](O)[C@H]1O` (stereo not given in full), the viability, % of control is 95% [at 9.25 µM].

For the molecule `NC(CS)C(=O)O` (stereo not given), the “viability, % of control” value was 74.6%.

As to `CCC(=O)N1CCN(c2ccc(-n3c(=O)ccc4cnc5ccc(-c6cnc7ccccc7c6)cc5c43)cc2C(F)(F)F)CC1`, the Potency was 59.6 nM (active) and 102 nM (active).

As for `CC(=O)O/N=C1/C(c2c(O)[nH]c3cc(Br)ccc23)=Nc2ccccc21`, the Potency is 0.209 µM (active).

`[2H]C([2H])(Nc1nc(-c2ccccc2C([2H])(C([2H])([2H])[2H])C([2H])([2H])[2H])ncc1C)c1ccc(-n2ccnn2)cc1`: the Potency was 11.8 µM (active).

As to `C=CC(C)(C)C12C=C(OC)C(=O)N3C(C(C)C)C(=O)NC31N(OC)c1ccccc12` (stereo not given), the Potency is 7.09 µM (active).

Turning to `Cc1nc2cc(-c3cc(F)cc(C#N)c3)ccc2s1`, the “viability, % of control” value was 81.3%.
